# Data reported in PubChem BioAssay (NCATS).
# A number with no mark means an inactive call. Records with an inconclusive call do not appear. A call without a number means that no potency is given here. Activity calls are given as the source filed them. Unless noted, calls come from the whole dose curve; as a rule, active = well fitted curve in the direction sought with a large enough effect; inconclusive = small, poorly fitted or top-dose-only effect, or another doubt; inactive = no such curve, though single readings can be large; an effect the other way counts as inactive or inconclusive.
# Key:
# [1] = molecular target: Chromobox protein homolog 1 (Homo sapiens) (UniProt P83916); test: qHTS Validation Assay for Inhibitors of HP1-beta Chromodomain Interactions with Methylated Histone Tails (AID 488953);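 note: loss of AlphaScreen luminescence from HP1-beta binding biotinylated H3K9me3 peptide; series mostly up to about 110 µM; nearly all actives have a fitted effect of over 50% in size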
# Chain of Chromobox protein homolog 1 (Homo sapiens) (P83916 whole entry, looked up): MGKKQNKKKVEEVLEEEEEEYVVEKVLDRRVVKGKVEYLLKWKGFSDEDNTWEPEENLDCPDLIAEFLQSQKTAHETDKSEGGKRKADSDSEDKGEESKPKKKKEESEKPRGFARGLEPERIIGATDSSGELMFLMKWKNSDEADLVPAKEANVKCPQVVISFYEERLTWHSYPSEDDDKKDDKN
# Procedure, shortened: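 HP1-beta (50 nM) preformed 30 min with biotinylated H3(1-18)K9me3 peptide (50 nM) in PBS pH 7.4, 0.01% Tween-20. Compounds added for 30 min at room temperature. Complex disruption read by AlphaScreen with streptavidin donor/nickel chelate acceptor beads (10 ug/mL each).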
# [2] = molecular target: Methanococcus maripaludis chaperonin (MmCpn) (UniProt Q6LX38); test: High-Throughput Screening for Modulators of Cytosolic Chaperonin Activity: MmCpn Primary Screen (AID 488978);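 note: 50 nM MmCpn enzyme hydrolysing 30 µM ATP at 37 °C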
# Chain of Methanococcus maripaludis chaperonin (MmCpn) (Q6LX38 1-543): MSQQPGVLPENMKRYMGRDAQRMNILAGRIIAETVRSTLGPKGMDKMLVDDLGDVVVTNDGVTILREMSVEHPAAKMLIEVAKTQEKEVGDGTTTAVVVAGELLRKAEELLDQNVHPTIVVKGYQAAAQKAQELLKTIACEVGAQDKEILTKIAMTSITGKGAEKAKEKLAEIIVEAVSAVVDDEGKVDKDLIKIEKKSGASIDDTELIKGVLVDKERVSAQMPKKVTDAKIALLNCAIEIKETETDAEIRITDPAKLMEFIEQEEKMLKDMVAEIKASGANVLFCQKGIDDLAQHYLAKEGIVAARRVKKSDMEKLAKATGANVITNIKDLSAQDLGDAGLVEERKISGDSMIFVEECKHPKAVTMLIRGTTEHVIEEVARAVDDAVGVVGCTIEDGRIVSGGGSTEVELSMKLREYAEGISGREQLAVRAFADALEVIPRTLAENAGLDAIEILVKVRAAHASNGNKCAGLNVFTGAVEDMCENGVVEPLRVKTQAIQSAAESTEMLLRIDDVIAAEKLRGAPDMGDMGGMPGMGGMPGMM
# Procedure, shortened: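 MmCpn at 50 nM final was preincubated 5 min at RT with compound. ATP was then added at 30 uM final for 10 min at 37 C. ADP formed was detected by Transcreener HTRF (665/590 nm).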
# [3] = molecular target: D(1A) dopamine receptor (Homo sapiens) (UniProt P21728); test: HTS Assay for Allosteric Agonists of the Human D1 Dopamine Receptor: Primary Screen for Agonists (AID 488981)
# Chain of D(1A) dopamine receptor (Homo sapiens) (P21728 whole entry, looked up): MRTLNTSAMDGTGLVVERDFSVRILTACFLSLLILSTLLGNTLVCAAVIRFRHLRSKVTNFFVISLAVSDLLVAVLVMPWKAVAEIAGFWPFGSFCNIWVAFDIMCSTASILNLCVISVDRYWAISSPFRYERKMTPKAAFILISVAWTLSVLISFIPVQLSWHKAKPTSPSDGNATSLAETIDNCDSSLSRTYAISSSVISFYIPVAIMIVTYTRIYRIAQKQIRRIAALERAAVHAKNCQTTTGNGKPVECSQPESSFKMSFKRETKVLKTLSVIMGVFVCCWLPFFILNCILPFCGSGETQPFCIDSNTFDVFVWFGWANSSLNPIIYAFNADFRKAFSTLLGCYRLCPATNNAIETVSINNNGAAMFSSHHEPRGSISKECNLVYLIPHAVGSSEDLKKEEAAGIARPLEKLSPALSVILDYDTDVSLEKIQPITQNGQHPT
# Procedure, shortened: (§1)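 Calcium flux in an inducible, force-coupled HEK293 Trex D1 line (overnight at 30 C): agonist mode is the 180 s kinetic read after compound; potentiator mode is the following 180 s read after dopamine at EC20.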
# [4] = molecular target: D(1A) dopamine receptor (Homo sapiens) (UniProt P21728); test: HTS Assay for Allosteric Agonists of the Human D1 Dopamine Receptor: Primary Screen for Potentiators (AID 488982)
# Procedure, shortened: as §1
# [5] = molecular target: D(1A) dopamine receptor (Homo sapiens) (UniProt P21728); test: HTS Assay for Allosteric Agonists of the Human D1 Dopamine Receptor: Primary Screen for Antagonists (AID 488983);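 note: calcium flux response to an EC80 dopamine challenge measured with no-wash dye; nearly all actives have a fitted effect of over 65% in size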
# Procedure, shortened: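 Tetracycline-induced HEK293 T-REx D1 line, force-coupled to calcium flux, read with no-wash calcium dye. Compound added after 10 s baseline, read 180 s for agonism, then EC80 dopamine added and read a further 180 s.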
# [6] = molecular target: ATPase family AAA domain-containing protein 5 (Homo sapiens) (UniProt Q96QE3); test: Validation screen for small molecules that inhibit ELG1-dependent DNA repair in human embryonic kidney (HEK293T) cells expressing luciferase-tagged ELG1 (AID 493107);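 note: cells co-treated with the DNA-damaging agent 5-fluorouridine alongside compound; series mostly up to about 46 µM; inhibitors lower the ELG1-luciferase luminescence signal; nearly all actives have a fitted effect of over 70% in size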
# Chain of ATPase family AAA domain-containing protein 5 (Homo sapiens) (Q96QE3 whole entry, looked up, the tested form may be a part): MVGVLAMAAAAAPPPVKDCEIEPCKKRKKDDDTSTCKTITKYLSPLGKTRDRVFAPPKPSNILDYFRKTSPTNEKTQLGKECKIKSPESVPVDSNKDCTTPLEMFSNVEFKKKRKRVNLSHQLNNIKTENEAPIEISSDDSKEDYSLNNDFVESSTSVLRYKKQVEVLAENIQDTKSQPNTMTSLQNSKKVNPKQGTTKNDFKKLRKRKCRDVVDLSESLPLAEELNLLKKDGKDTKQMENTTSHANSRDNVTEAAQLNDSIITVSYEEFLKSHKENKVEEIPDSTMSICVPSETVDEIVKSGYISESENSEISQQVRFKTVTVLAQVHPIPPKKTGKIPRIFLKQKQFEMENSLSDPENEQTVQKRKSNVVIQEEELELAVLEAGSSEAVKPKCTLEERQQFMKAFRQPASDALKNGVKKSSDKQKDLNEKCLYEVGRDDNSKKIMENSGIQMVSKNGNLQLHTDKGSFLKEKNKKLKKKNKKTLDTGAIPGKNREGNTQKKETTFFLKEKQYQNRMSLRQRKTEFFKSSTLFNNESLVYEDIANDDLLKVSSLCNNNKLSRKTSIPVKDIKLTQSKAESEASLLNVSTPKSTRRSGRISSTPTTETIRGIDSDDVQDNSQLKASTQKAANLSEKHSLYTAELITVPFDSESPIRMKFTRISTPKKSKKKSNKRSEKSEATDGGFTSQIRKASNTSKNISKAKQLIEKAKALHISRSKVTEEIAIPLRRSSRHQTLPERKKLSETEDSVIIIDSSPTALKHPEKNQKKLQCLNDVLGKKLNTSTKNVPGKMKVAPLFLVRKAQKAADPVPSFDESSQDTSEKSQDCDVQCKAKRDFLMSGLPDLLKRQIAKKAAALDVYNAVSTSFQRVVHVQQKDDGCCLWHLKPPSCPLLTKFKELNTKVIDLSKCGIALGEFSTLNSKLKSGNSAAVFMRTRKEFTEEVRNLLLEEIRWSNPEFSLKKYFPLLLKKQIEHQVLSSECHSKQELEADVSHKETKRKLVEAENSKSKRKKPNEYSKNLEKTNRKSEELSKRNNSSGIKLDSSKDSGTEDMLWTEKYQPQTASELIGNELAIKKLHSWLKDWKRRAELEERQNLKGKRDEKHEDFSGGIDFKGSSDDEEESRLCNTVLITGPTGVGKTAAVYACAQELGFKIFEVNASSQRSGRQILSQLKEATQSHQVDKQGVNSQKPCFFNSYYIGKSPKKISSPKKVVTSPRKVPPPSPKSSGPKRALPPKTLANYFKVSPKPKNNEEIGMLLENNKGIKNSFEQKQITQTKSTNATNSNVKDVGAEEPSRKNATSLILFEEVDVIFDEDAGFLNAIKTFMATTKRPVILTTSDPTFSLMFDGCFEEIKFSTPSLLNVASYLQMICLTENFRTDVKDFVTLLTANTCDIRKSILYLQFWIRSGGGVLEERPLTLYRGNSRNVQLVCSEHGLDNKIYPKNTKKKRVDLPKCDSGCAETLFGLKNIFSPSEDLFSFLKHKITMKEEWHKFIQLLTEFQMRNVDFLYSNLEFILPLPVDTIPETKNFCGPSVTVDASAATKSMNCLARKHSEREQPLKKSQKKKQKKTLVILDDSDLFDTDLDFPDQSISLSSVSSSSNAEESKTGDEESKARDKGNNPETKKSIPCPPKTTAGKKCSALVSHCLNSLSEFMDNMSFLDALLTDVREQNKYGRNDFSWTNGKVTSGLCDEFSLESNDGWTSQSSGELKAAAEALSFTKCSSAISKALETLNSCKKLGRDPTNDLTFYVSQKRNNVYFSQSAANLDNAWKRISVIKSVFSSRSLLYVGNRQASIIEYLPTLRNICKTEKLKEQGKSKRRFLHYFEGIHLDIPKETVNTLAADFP
# Procedure, shortened: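 HEK293T cells expressing luciferase-tagged ELG1, 2,000 per well, treated with 5-fluorouridine plus compound for 16 h at 37 C. ONE-Glo luminescence after 30 min at room temperature reports ELG1 reporter level.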
# [7] = qHTS for Inhibitors of Cell Surface uPA Generation: Validation Assay (AID 493164)
# Procedure, shortened: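 RAW 264.7 cells (4000/well) were plated overnight, then exposed for 18 h at 37 C, 5% CO2 to compounds in a 7-point 1:5 titration (2.45 nM–38.3 uM final). Intracellular ATP was read by ATP-Lite luminescence.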
# [8] = molecular target: Peptidyl-prolyl cis-trans isomerase NIMA-interacting 1 (Homo sapiens) (UniProt Q13526); test: qHTS Validation Assay to Find Inhibitors of Pin1 (AID 504536; active = well fitted inhibition curve with a large enough effect in the polarisation, with a control signal flat, not every such curve was filed as active; the % refers to the polarisation)
# Chain of Peptidyl-prolyl cis-trans isomerase NIMA-interacting 1 (Homo sapiens) (Q13526 whole entry, looked up): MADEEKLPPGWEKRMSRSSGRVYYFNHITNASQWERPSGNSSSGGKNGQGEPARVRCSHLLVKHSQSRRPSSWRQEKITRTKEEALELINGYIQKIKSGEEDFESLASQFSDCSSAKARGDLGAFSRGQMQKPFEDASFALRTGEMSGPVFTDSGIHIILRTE
# Procedure, shortened: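 Fluorescence polarization competition: compounds (titration) displace HiFluor-488-labeled Pin1-1b peptide from Pin1 (0.3 uM final) in pH 7.5 HEPES buffer with DTT, 10 min at room temperature; %Activity normalized to no-enzyme wells, curves fitted.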
# [9] = molecular target: Phosphoglycerate kinase, glycosomal (Trypanosoma brucei brucei) (UniProt P07378); test: qHTS Validation Assay to Find Inhibitors of Phosphoglycerate Kinase (AID 504547)
# Procedure, shortened: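 Inhibition of the enzyme is judged by a Kinase-Glo Plus luminescent signal following a one-hour incubation at room temperature. Because 1,3-BPG is unstable, it is made in situ by GAPDH at 100nM final; no-PGK wells define the baseline.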
# [10] = molecular target: phosphoglycerate mutase (Leishmania major) (UniProt Q4Q090); test: qHTS Validation Assay to Find Inhibitors of Phosphoglycerate Mutase (AID 504548); note: series mostly up to about 58 µM
# Chain of phosphoglycerate mutase (Leishmania major) (Q4Q090 1-553): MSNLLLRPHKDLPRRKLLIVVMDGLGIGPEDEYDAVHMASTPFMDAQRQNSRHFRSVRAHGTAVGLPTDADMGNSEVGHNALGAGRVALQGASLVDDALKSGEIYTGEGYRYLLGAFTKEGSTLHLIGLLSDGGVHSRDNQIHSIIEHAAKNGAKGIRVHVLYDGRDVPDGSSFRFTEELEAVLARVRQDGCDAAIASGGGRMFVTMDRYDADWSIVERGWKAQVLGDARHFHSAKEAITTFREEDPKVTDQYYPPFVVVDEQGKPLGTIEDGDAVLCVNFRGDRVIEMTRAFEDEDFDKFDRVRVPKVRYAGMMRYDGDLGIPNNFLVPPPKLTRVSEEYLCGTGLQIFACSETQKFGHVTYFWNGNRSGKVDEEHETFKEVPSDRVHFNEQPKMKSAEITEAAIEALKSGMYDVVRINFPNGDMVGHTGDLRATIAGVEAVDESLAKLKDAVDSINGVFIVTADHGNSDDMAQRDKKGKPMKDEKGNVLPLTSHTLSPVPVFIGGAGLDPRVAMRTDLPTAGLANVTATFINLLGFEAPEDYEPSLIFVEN
# Procedure, shortened: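 Luminescent end-point read-out via Kinase-GloPlus after a 10-minute development. Reaction: 1.25nM Leishmania major PGAM with substrate and compound, 45 minutes at room temperature in TEA buffer (pH 7.6) with MgCl2 and Tween-20.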
# [11] = molecular target: Ubiquitin carboxyl-terminal hydrolase 1 (Homo sapiens) (UniProt O94782); test: Inhibitors of USP1/UAF1: Pilot qHTS (AID 504865); note: nearly all actives have a fitted effect of over 35% in size; note: potency is the fitted concentration of half-maximal effect
# Chain of Ubiquitin carboxyl-terminal hydrolase 1 (Homo sapiens) (O94782 whole entry, looked up): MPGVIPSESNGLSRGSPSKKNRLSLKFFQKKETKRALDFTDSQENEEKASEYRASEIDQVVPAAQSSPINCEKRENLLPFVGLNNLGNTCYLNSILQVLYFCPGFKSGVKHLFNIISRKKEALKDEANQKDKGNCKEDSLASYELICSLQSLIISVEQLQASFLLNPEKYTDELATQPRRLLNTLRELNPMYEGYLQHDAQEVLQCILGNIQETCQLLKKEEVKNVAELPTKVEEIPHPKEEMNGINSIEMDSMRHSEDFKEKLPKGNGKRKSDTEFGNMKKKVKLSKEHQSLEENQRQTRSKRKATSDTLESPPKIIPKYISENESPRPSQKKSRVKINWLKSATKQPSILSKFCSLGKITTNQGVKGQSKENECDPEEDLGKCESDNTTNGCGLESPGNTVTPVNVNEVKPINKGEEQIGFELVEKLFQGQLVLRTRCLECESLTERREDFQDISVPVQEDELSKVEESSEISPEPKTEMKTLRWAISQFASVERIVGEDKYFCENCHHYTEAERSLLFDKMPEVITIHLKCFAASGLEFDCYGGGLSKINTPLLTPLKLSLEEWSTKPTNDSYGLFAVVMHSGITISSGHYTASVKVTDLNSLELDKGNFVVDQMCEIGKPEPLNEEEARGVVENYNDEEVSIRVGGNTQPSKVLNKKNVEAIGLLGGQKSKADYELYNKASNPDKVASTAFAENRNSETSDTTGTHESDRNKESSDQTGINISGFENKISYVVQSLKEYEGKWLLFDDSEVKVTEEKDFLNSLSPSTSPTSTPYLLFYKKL
# Procedure, shortened: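 USP1/UAF1 complex at 1 nM preincubated 15 min at room temperature with compound, then Ub-Rho substrate added at 150 nM final. Fluorescence (480/540 nm) read kinetically in 50 mM HEPES pH 7.8, 0.5 mM EDTA, 1 mM TCEP, 0.1 mg/ml BSA, 0.01% Tween-20.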
# [12] = qHTS for Inhibitors of ATXN expression: Validation of Cytotoxic Assay (AID 588349)
# Procedure, shortened: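 HEK293 cells treated with titrated compound for 72 hr at 37 degrees C; viability read as intracellular ATP by CellTiter Glo luminescence.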
# [13] = qHTS for Inhibitors of ATXN expression: Validation (AID 588378); note: series mostly up to about 57 µM; nearly all actives have a fitted effect of over 75% in size
# Procedure, shortened: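 HEK293 cells carrying ATXN2-firefly luciferase reporter, treated with compound 24 h at 37 °C. Viability read first by CellTiter-Fluor (405/525 nm), then reporter expression by Bright-Glo luminescence; controls were a known ATXN2 expression inhibitor and a luciferase inhibitor.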
# [14] = molecular target: DNA dC->dU-editing enzyme APOBEC-3G (Homo sapiens) (UniProt Q9HC16); test: qHTS for inhibitors of Vif-A3G interactions: Validation (AID 588379)
# Chain of DNA dC->dU-editing enzyme APOBEC-3G (Homo sapiens) (Q9HC16 whole entry, looked up): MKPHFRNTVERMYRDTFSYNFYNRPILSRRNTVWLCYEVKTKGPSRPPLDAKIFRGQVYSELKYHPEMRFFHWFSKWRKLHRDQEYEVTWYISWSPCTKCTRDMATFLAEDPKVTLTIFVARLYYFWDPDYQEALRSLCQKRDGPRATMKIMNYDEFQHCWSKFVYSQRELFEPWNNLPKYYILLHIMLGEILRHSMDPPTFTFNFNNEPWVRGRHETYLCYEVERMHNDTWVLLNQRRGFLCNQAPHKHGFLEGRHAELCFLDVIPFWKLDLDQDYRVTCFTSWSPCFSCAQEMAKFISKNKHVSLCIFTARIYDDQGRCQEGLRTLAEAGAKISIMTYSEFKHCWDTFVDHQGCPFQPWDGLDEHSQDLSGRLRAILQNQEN
# Procedure, shortened: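 HeLa cells stably expressing Vif and A3G-eYFP, 700 cells/well, incubated overnight at 37 deg C, then exposed to compound overnight at 37 deg C. Inhibition of Vif-mediated degradation read as increased yellow fluorescence (Ex 488/Em 500-530) by laser-scanning cytometry.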
# [15] = molecular target: Glucocorticoid receptor (Homo sapiens) (UniProt P04150); test: qHTS assay for small molecule antagonists of glucocorticoid receptor signaling (AID 588533; active = well fitted inhibition curve with a large enough effect in the signal ratio, with a control signal flat, not every such curve was filed as active; the % refers to the signal ratio;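 note: cells stimulated with 2 nM dexamethasone as agonist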)
# Procedure, shortened: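 Antagonist-mode qHTS: compound titrations added to GRE-bla HeLa cells, then dexamethasone 2 nM final; 18 h, 37 C. CCF4 FRET fluorescence normalized to dexamethasone and DMSO; IC50 from Hill fit.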
structure (smiles),measurement,setting,value
C[C@H]1O[C@@H](n2cc(F)c(=O)[nH]c2=O)[C@H](O)[C@H]1O,outcome,[1],inactive
same,outcome,[2],inactive
same,outcome,[3],inactive
same,outcome,[4],inactive
same,outcome,[5],inactive
same,outcome,[6],inactive
same,outcome,[7],inactive
same,outcome,[8],inactive
same,outcome,[9],inactive
same,outcome,[10],inactive
same,Potency,[11],inactive
same,outcome,[12],inactive
same,Potency,[13],inactive
CN(C)CCN(Cc1ccc(Cl)cc1)c1ccccn1,Potency,[11],inactive
Nc1ccn([C@@H]2O[C@H](CO)[C@@H](O)[C@H]2O)c(=O)n1,Potency,[11],inactive
same,outcome,[14],inactive
COc1cc2c(cc1OC)CC(=O)N(CCCN(C)C[C@H]1Cc3cc(OC)c(OC)cc31)CC2,Potency,[11],inactive
Cc1cc(NC(=O)Nc2ccc(N(C)C)cc2)c2cc(F)cc(F)c2n1,Potency,[11],inactive
same,outcome,[14],inactive
CN1CCN2c3ncccc3Cc3ccccc3C2C1 (configuration not stated),Potency,[11],inactive
same,outcome,[14],inactive
CC(NCCc1ccc(O)cc1)C(O)c1ccc(O)cc1 (configuration not stated),Potency,[11],inactive
N#Cc1c(N(CC(=O)O)CC(=O)O)sc(C(=O)O)c1CC(=O)O,Potency,[11],inactive
NCC1CCC(C(=O)O)CC1 (configuration not stated),Potency,[11],inactive
CC1(C)OC2CC3C4CC(F)C5=CC(=O)C=CC5(C)C4C(O)CC3(C)[C@]2(C(=O)CO)O1 (some centres not stated),Potency,[11],inactive
COc1c(C)c2c(c(O)c1CC=C(C)CCC(=O)OCCN1CCOCC1)C(=O)OC2,Potency,[11],inactive
COc1ccc(CCN(C)CCCOc2ccc(S(=O)(=O)c3[nH]c4ccccc4c3C(C)C)cc2)cc1OC,outcome,[14],inactive
CC(C)CN(C[C@@H](O)[C@H](Cc1ccccc1)NC(=O)O[C@H]1CO[C@H]2OCC[C@H]21)S(=O)(=O)c1ccc(N)cc1,Potency,[11],inactive
CC1C(=O)OC2C(O)C34C5CC(C(C)(C)C)C36C(OC(=O)C6O)OC4(C(=O)O5)C12O (configuration not stated),Potency,[11],inactive
same,outcome,[14],inactive
Cc1cc2nc3c(=O)[nH]c(=O)nc-3n(CC(O)C(O)C(O)CO)c2cc1C (configuration not stated),Potency,[11],31.6 µM (active)
CN1CC(=O)N2C(Cc3c([nH]c4ccccc34)[C@H]2c2ccc3c(c2)OCO3)C1=O (some centres not stated),Potency,[11],inactive
O=C1C(CCC(O)c2ccc(F)cc2)C(c2ccc(O)cc2)N1c1ccc(F)cc1 (configuration not stated),Potency,[11],inactive
C[C@@H]1C[C@H]2[C@@H]3CCC4=CC(=O)C=C[C@]4(C)[C@@]3(F)[C@@H](O)C[C@]2(C)[C@@]1(O)C(=O)CO,outcome,[15],inactive
OC(c1cc(C(F)(F)F)nc2c(C(F)(F)F)cccc12)C1CCCCN1 (configuration not stated),Potency,[11],inactive
N#CC(c1ccc(Cl)cc1)c1c(Cl)cc(-n2ncc(=O)[nH]c2=O)cc1Cl (configuration not stated),Potency,[11],79.4 µM (active)
CS(=O)(=O)c1ccc(C2=C(c3ccccc3)C(=O)OC2)cc1,Potency,[11],inactive
